Molecules are shown by their SMILES. The panel holds about 79,000 compounds, 15% with a hit somewhere; the sample as a whole holds those more often. Values without a mark were called inactive. Active and inactive are the calls of the source. Rule as the data show it: active = growth inhibition above about 70%; inactive = the rest.

Growth inhibition data for 40 compounds are collected here from PubChem BioAssay (NCI).

Test [1] in a line: NCI Yeast Anticancer Drug Screen. Data for the rad50 strain (AID 155).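 Also: 0% = growth of vehicle-only cultures of the same strain.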 The settings on record: S. cerevisiae rad50 strain growth inhibition; at 50.0 µM; active compounds read high. Put shortly: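 DNA repair mutant yeast, compound exposure, growth read-out; inhibition is taken relative to vehicle.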
Test [2] can be described thus: NCI Yeast Anticancer Drug Screen. Data for the mec2-1 strain (AID 157). The following applies: S. cerevisiae mec2-1 strain, at 50.0 µM, active compounds read high. Summed up: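 Test agents were screened against the mec2-1 yeast strain, with defined DNA repair or cell cycle alteration. Growth was scored as inhibition against vehicle-only controls.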
Test [3] in a line: NCI Yeast Anticancer Drug Screen. Data for the sgs1 mgt1 strain (AID 161).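 Also: 0% = growth of cultures given vehicle only.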 The settings on record: S. cerevisiae sgs1 mgt1 strain, at 50.0 µM, active compounds read high. Summed up:
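Genetically altered yeast, compound exposure, growth inhibition relative to vehicle.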

The nature of test [4]: NCI Yeast Anticancer Drug Screen. Data for the cln2 rad14 strain (AID 165).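 Also: 0% = growth equal to vehicle treated cultures.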 The settings on record: S. cerevisiae cln2 rad14 strain, at 50.0 µM, active compounds read high. Put shortly:
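Growth of compound-exposed yeast (cln2 rad14 genotype) measured and expressed as inhibition relative to vehicle.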

Test [5] can be described thus: NCI Yeast Anticancer Drug Screen. Data for the bub3 strain (AID 167). The following applies: S. cerevisiae bub3 mutant strain, at 50.0 µM, active compounds read high. Summed up: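 In this screen, a yeast mutant lacking normal mitotic checkpoint function is challenged with compound. Relative growth versus vehicle gives the inhibition value.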
Test [6] is described as follows: NCI Yeast Anticancer Drug Screen. Data for the mlh1 rad18 strain (AID 175). The following applies: S. cerevisiae mlh1 rad18 strain growth inhibition; at 50.0 µM; active compounds read high. Summed up:
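In this whole-cell yeast screen, a strain with altered DNA damage repair is challenged with compound, and its growth is measured against matched vehicle-treated controls.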

For the compound `S=c1[nH]n(-c2ccccc2)c(=S)s1`, the growth inhibition in test [1] is -28.7%; in test [2], -41.1%; in test [3], -4.95%; in test [4], -1.15%; in test [5] it was 15.3%; in test [6], -22.6%.

`Nc1nc2c(-c3ccc([N+](=O)[O-])cc3)nnn2c2cccc(Cl)c12`: the growth inhibition in test [1] was -9.7%; in test [2], -15.8%; in test [3], -18.4%; in test [4], 4.85%; in test [5], -32.5%; in test [6], -14.7%.

With `O=C(Nc1ccc([N+](=O)[O-])cc1)c1cc(N2CCOCC2)ccn1`, the growth inhibition in test [1] was 38%; in test [2], 16.6%; in test [3], 21.6%; in test [4], 15.6%; in test [5], 2.15%; in test [6], 25.6%.

Take `COC(=O)C(C/C=C(\C)c1ccccc1)C(C)=O` (stereo not given): the growth inhibition was -13.1% in test [1]; -23.7% in test [2]; -25% in test [3]; 19.1% in test [4]; -23.1% in test [5]; -0.35% in test [6].

With `CS(=O)(=O)OCC1COCC1COS(C)(=O)=O` (stereo not given), the growth inhibition was 26.8% in test [1]; -6.3% in test [2]; 8.75% in test [3]; -11.8% in test [4]; -14.1% in test [5]; 16.6% in test [6].

Turning to `CSc1ncnc2[nH]ncc12`, the growth inhibition in test [1] is 4.5%; in test [2], 20.9%; in test [3] it was -30.5%; in test [4], -20.9%; in test [5], -0.4%; in test [6], -62.1%.

As to `CNc1cc(S(=O)(=O)O)ccc1C`, the growth inhibition in test [1] is 1.45%; in test [2], -4.45%; in test [3], -2.6%; in test [4] it was 3.9%; in test [5], 10.6%; in test [6], -5.05%.

`O=c1[nH]c(=O)n(C2CC(O)C(CO)O2)c2ncncc12` (stereo not given): the growth inhibition in test [1] was -0.85%; in test [2], -0.3%; in test [3], 4.45%; in test [4] it was 2.15%; in test [5], -10.1%; in test [6], -57.1%.

Take `Cc1ccc(S(=O)(=O)N(CCOc2c3occc3cc3ccc(=O)oc23)CCN(CCN(CCOc2c3occc3cc3ccc(=O)oc23)S(=O)(=O)c2ccc(C)cc2)S(=O)(=O)c2ccc(C)cc2)cc1`: the growth inhibition is -10.2% in test [1]; -11.7% in test [2]; -14.4% in test [3]; -31.6% in test [4]; -21.1% in test [5]; -6.8% in test [6].

In the case of `CSc1nc[nH]c1C(N)=S`, the growth inhibition was -13.1% in test [1]; 3% in test [2]; 2.6% in test [3]; -7.4% in test [4]; -24.4% in test [5]; 8.7% in test [6].

For the compound `NC(=O)/C=C/C(N)=O`, the growth inhibition in test [1] was 13.6%; in test [2], -9.45%; in test [3], -16.7%; in test [4] it was -13.5%; in test [5], -5.05%; in test [6] it was 2.7%.

With `COC(=O)CCc1ccc(CCC(=O)OC)cc1`, the growth inhibition in test [1] was -14.8%; in test [2], -37.1%; in test [3] it was -1.5%; in test [4] it was 4.2%; in test [5], -11.2%; in test [6] it was 9.7%.

Turning to `CC(C)=C1C=CC=C1`, the growth inhibition was -8% in test [1]; 0.65% in test [2]; 1.6% in test [3]; -5% in test [4]; 9.4% in test [5]; -6.95% in test [6].

With `O=[N+]([O-])c1ccccc1N=NNc1ccccc1[N+](=O)[O-]`, the growth inhibition in test [1] was 9.65%; in test [2], -4%; in test [3], 1.9%; in test [4], -26.6%; in test [5], 3.1%; in test [6], 3%.

Take `O=[N+]([O-])c1ccc(C[Se]c2ncnc3c2ncn3C2OC(CO)C(O)C2O)cc1` (stereo not given): the growth inhibition was -15.1% in test [1]; -7% in test [2]; 13.6% in test [3]; -32.2% in test [4]; 0.6% in test [5]; -8.35% in test [6].

For the compound `O=C(Nc1cc(NC(=O)n2nnc3ccccc32)c(Br)cc1Br)n1nnc2ccccc21`, the growth inhibition in test [1] is 51.4%; in test [2], 25%; in test [3], 27.2%; in test [4] it was 24.2%; in test [5] it was 2.15%; in test [6] it was 27.8%.

Regarding `N#CCC(=O)N/N=C(\C#N)c1ccccc1`, the growth inhibition was 8.65% in test [1]; 1.95% in test [2]; 0.55% in test [3]; -51.9% in test [4]; -18.1% in test [5]; 0.75% in test [6].

With `COc1cc(OC)cc(N2CCC(c3c(N)nc(N)nc3Cl)CC2)c1`, the growth inhibition was -4.1% in test [1]; 10.1% in test [2]; -8.65% in test [3]; -2.25% in test [4]; 15.2% in test [5]; -18.3% in test [6].

As to `Cc1ccc(N=Nc2c(C)nc(N)nc2C)cc1`, the growth inhibition in test [1] is 7.5%; in test [2] it was 13.9%; in test [3] it was -12.7%; in test [4], -2.85%; in test [5], 12.1%; in test [6] it was -6.55%.

As for `C[N+]1(C)CCCC(c2ccccc2)(c2ccccc2)C(O)C1` (stereo not given), the growth inhibition in test [1] is 10.8%; in test [2], 7.15%; in test [3] it was 11.2%; in test [4], 23.4%; in test [5], -2.65%; in test [6], 11.9%.

Turning to `CCCCC#CCN(CCCC)CCCC`, the growth inhibition in test [1] is -19.6%; in test [2], 1%; in test [3], -2.55%; in test [4], 13.3%; in test [5] it was 11.3%; in test [6], -29%.

With `CCCC(NC(=O)CN)C(=O)O` (stereo not given), the growth inhibition is 14.8% in test [1]; 19.1% in test [2]; 2% in test [3]; -50% in test [4]; -29.4% in test [5]; 6.5% in test [6].

`COc1ccc(Cc2ccc3[nH]c(=O)cc(C)c3c2)cc1S(=O)(=O)O`: the growth inhibition in test [1] was 33.8%; in test [2] it was -17.6%; in test [3], -15.5%; in test [4], 41.7%; in test [5], -17.7%; in test [6], 8.95%.

As for `Clc1ccc2sc(-n3ccc4ccccc43)nc2c1`, the growth inhibition is -35.9% in test [1]; -12.3% in test [2]; -24.7% in test [3]; 7.65% in test [4]; -15.4% in test [5]; -30.7% in test [6].

Turning to `Cc1cc2n(n1)C(=O)CC(=O)C2`, the growth inhibition in test [1] is 8.4%; in test [2] it was 1%; in test [3] it was 2.25%; in test [4] it was -24.4%; in test [5] it was -1.2%; in test [6], -3.7%.

With `Cc1ccc(/C=N/NC(=O)c2ccccc2NC(=O)c2ccccc2)cc1`, the growth inhibition was 57.4% in test [1]; 80.6% (active) in test [2]; 85.4% (active) in test [3]; 62% in test [4]; 70.8% (active) in test [5]; 69.8% in test [6].

Regarding `Cc1sc2ccnc(C)c2c1S(=O)(=O)O`, the growth inhibition in test [1] was 5.3%; in test [2], 9.95%; in test [3] it was -9.95%; in test [4], -3.5%; in test [5], 15.2%; in test [6] it was -12.4%.

Take `Clc1ccc2c(c1)CCc1cccnc1C2=C1CCNCC1`: the growth inhibition in test [1] is 8.55%; in test [2] it was -4.5%; in test [3] it was -20.6%; in test [4], 16.1%; in test [5], 0.4%; in test [6] it was -15.1%.

In the case of `O=C1N2Cc3c4ccc5c3CN3C(=O)N6Cc7c(ccc(c7CN1C6(c1ccccc1)C23c1ccccc1)OCCOCCOc1cc(Br)c(Br)cc1OCCOCCO4)OCCOCCOc1cc(Br)c(Br)cc1OCCOCCO5` (stereo not given), the growth inhibition in test [1] was -4.95%; in test [2], 8.95%; in test [3], -3.45%; in test [4] it was 18.1%; in test [5], -1.8%; in test [6], -16.4%.

For `Nc1nc(-c2ccccc2)c(Cl)c(-c2cc(Cl)ccc2O)n1`, the growth inhibition in test [1] is -1.45%; in test [2], -1.3%; in test [3] it was -10.4%; in test [4], 25.3%; in test [5], 4.25%; in test [6], 2.7%.

For the compound `CCCCCCC1N(C(C#N)c2ccccc2)CCCN1C(C#N)c1ccccc1` (stereo not given), the growth inhibition in test [1] was 19.8%; in test [2] it was 14.2%; in test [3] it was 16.6%; in test [4], 7.6%; in test [5] it was 2.4%; in test [6], 36.4%.

Regarding `COC1=CCC2=C(CCO2)C1`, the growth inhibition was 5.3% in test [1]; 0.35% in test [2]; -6.9% in test [3]; -18.5% in test [4]; -7.1% in test [5]; 1.1% in test [6].

For `CCOP(=O)(OCC)c1cc(NC(=O)c2cc(NC(=O)c3cc(NC(=O)Nc4cc(C(=O)Nc5cc(C(=O)Nc6cc(P(=O)(OCC)OCC)c7cccc(P(=O)(OCC)OCC)c7c6)n(C)c5)n(C)c4)cn3C)cn2C)cc2c(P(=O)(OCC)OCC)cccc12`, the growth inhibition in test [1] is -5.45%; in test [2], -1.55%; in test [3] it was -16.1%; in test [4], 19.9%; in test [5], 2.5%; in test [6], 10.7%.

`NC(Cc1ccc(B(O)O)cc1)C(=O)O` (stereo not given): the growth inhibition was -26.1% in test [1]; -53.6% in test [2]; -29.5% in test [3]; -7.4% in test [4]; 7.75% in test [5]; -4.05% in test [6].

On to `COC(=O)c1[nH]c(=O)c(C#N)c(C(=O)OC)c1C(=O)c1cccnc1`, for which the growth inhibition in test [1] is 2.95%; in test [2], -3.55%; in test [3], -5.2%; in test [4] it was 18.7%; in test [5], -17.4%; in test [6], 25.6%.

As to `CC(=O)Nc1ccc(C2SCc3nc4ccccc4n32)cc1` (stereo not given), the growth inhibition in test [1] is -21.5%; in test [2], -11.1%; in test [3], -32.5%; in test [4], -34.2%; in test [5] it was -24.9%; in test [6], -48.8%.

In the case of `CCOC(=O)c1ccc(NC(=S)NCc2cccnc2)cc1`, the growth inhibition in test [1] was 11.6%; in test [2], -3.25%; in test [3], 24.6%; in test [4], 4.95%; in test [5] it was 22.2%; in test [6] it was -6.7%.

With `COC1CCC(/C(C#N)=C/C2CCC(NC(C)=O)CC2)CC1` (stereo not given), the growth inhibition in test [1] was 3.95%; in test [2], 0.65%; in test [3] it was 25.9%; in test [4], 1%; in test [5], 22.1%; in test [6], 5.2%.

As for `O=C(O)c1ccccc1C(=O)Nc1ccc2ccccc2c1`, the growth inhibition in test [1] is 15.9%; in test [2], -4.6%; in test [3] it was 5%; in test [4], 2.6%; in test [5], 7.55%; in test [6] it was 18.9%.

On to `CCCCC(O)(CC)CC`, for which the growth inhibition in test [1] was 3.3%; in test [2] it was -23.9%; in test [3], -3.6%; in test [4], 5.5%; in test [5], -16.4%; in test [6], 15.2%.
